Source: PubChem
Shown are actives, neighbours in structure and some others; about 4.2% of the full set was active somewhere.
ClpP mod = qHTS Assay for Activators of ClpP; ATP-dependent Clp protease proteolytic subunit (Bacillus subtilis (strain 168)), P80244; purified B. subtilis ClpP, FRET peptide cleavage, 20 min; Potency, µM (top dose mostly 57.5 µM), for inactives: top-dose activity change, negative = active; 1.9% of 340,000 active; AID 651965, 2013; active = well fitted falling curve with a large enough effect; inconclusive = small, poorly fitted or top-dose-only effect; inactive = no such curve, though single readings can be large or run the other way; also: potency is read from the fitted curve at half-maximal effect; the source files actives as falling curves though it sought activators and does not explain the sign; nearly all actives have a fitted effect of over 65% in size
Target sequence (P80244 whole entry, looked up): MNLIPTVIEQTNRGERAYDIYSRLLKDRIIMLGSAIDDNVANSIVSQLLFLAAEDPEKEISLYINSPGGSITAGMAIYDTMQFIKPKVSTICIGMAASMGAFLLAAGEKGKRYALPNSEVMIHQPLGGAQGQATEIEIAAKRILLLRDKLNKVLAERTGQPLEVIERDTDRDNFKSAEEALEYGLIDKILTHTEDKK
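Buffer: 100 mM Tris/HCl pH8, 100 mM KCl, 0.05% low protease BSA, 2.5% glycerol, 0.01% Tween-20. ClpP 10 microg/mL final; 20 min RT; delta FRET normalized to ADEP and DMSO controls.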
uPA surface inh = blocks generation of uPA at the cell surface | cell surface uPA generation assay, qHTS | Potency, µM (series often up to 38.3 µM), inactives show at the top dose activity change, negative = inhibition, usual class: inhibitors | 0.31% of 330,000 active | AID 540303; active = well fitted inhibition curve with a large enough effect; inconclusive = small, poorly fitted or top-dose-only effect; inactive = no such curve, though single readings can be large or run the other way; tested in mouse RAW 264.7 cells; also: potency is read from the fitted curve at half-maximal effect; % is scaled to controls: 0 for no effect and ±100 for the full control effect; nearly all actives have a fitted effect of over 55% in size
Sfp inh = Sfp phosphopantetheinyl transferase inhibition | Q9F4F7 | Biochemical Sfp PPTase activity, qHTS | Potency, µM, inactives show largest response in the series, negative = inhibition, most hits filed as inhibitors | 3.5% of 310,000 active | AID 1490;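 also: the enzyme is Sfp with the accession as filed and its product quenches rhodamine fluorescence; potency is read from the fitted curve at half-maximal effect; 0% = enzyme reaction without inhibitor and -100% = no enzyme wells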
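Reaction rates are the 30-min fluorescence difference (ex 525, em 598 nm) in wells containing 15 nM Sfp, 5 uM rhodamine-CoA and 12.5 uM BHQ-2-YbbR at pH 7.6 with 10 mM MgCl2.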
TCR activator = activators of T cell receptors; 330,000 tested, under 10 active; AID 504894; Potency, µM (highest dose often 9.22 µM), inactives show top-dose activation of IL-2 secretion, actives largely listed as activators; primary human leukocytes, anti-CD3, IL-2 HTRF, 48 h; also: % of control where 0% means no effect
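Primary human leukocytes were stimulated with a-CD3 beads plus compounds for 48 hr without co-stimulation; secreted IL-2 was quantified by HTRF using a-IL-2-K (europium cryptate) and a-IL-2-d2, excited at 320nm with acceptor emission read at 665nm.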
* marks the source's active call; other numbers are inactive results; ! = a repeat was not active; [ ] = another dose, or the depositor's remark. Unless noted, calls follow the shape of the dose curve; as a rule, active = well fitted curve in the direction sought with a large enough effect; inconclusive = small, poorly fitted or top-dose-only effect, or another doubt; inactive = no such curve, though single readings can be large; an effect the other way counts as inactive or inconclusive.

Results for CCCN1CCN(C(=O)C2CCN(S(=O)(=O)c3c(C)noc3/C=C/c3ccc(C)cc3)CC2)CC1 ?
ClpP mod: -6%; uPA surface inh: inconclusive; Sfp inh: -8%; TCR activator: 5%

How did Cc1ccccc1NC(=O)Cn1nc(-c2ccc(F)cc2)c2cnc3ccccc3c21 do in these assays?
ClpP mod: -8%

Results for CCOC(=O)C1=C(C)N=c2s/c(=C\c3ccc(O)c([N+](=O)[O-])c3)c(=O)n2C1c1ccccc1OC (centres undefined) ?
uPA surface inh: 3%; Sfp inh: -12%; TCR activator: -5%

How did CC(C)(C)OC(=O)N1CCN(c2nc(-c3cccs3)nc3ccccc23)CC1 do in these assays?
ClpP mod: -10%

What do the screens show for `CN(CC(=O)NC(=O)NCc1ccco1)Cc1nc2ccccc2c(=O)[nH]1`?
ClpP mod: -1%; uPA surface inh: 7%; Sfp inh: 89µM*

Results for O=C(c1nnsc1S(=O)(=O)c1ccc(Cl)cc1)N1CCOCC1 ?
uPA surface inh: -14%; Sfp inh: 16%; TCR activator: 10%

What do the screens show for `CCOc1ccc(N2CSC(=S)N(c3ccc(OCC)cc3)C2)cc1`?
ClpP mod: 3%; uPA surface inh: 0%; Sfp inh: 35µM*; TCR activator: -6%

How did CCOc1cc(C2CC(=O)Nc3c2c(=O)nc(SCc2cccc(Cl)c2)n3C)ccc1O (centres undefined) do in these assays?
ClpP mod: -2%

What do the screens show for `O=C(COC(=O)/C=C/c1cccc(C(F)(F)F)c1)Nc1cccc(S(=O)(=O)NC2=NCCC2)c1`?
ClpP mod: 2%

Results for Oc1ccc(N=Cc2ccc(-c3cccs3)s2)cc1 ?
ClpP mod: 110%; Sfp inh: 32µM*; TCR activator: 9%

What do the screens show for `COCCCNC(=O)C1CCN(c2nc(C)cc(C)n2)CC1`?
ClpP mod: inconclusive; Sfp inh: 1%; TCR activator: 12%

What do the screens show for `CCOC(=O)c1ccc(NC(=O)CC2Sc3ncnn3C2=O)cc1` (centres undefined)?
ClpP mod: -1%; uPA surface inh: -1%; Sfp inh: 22µM*

How did CCS(=O)(=O)N1CCN(Cc2ccc([N+](=O)[O-])cc2)CC1 do in these assays?
ClpP mod: 1%; uPA surface inh: 0%; Sfp inh: 79µM*; TCR activator: 0%[46.1 µM]

Results for CC(=O)N1CCc2cc(C(=O)CN3CCN(C(=O)c4ccco4)CC3)ccc21 ?
ClpP mod: -9%; uPA surface inh: -7%; Sfp inh: 18µM*; TCR activator: -12%

How did Cc1cc(NC(=O)CSc2nc(-c3cccs3)nc3ccccc23)no1 do in these assays?
ClpP mod: -23%; uPA surface inh: 1.8µM*; TCR activator: -4%

Results for O=C1NC(c2ccccc2)N=C2Oc3ccccc3C=C12 (centres undefined) ?
ClpP mod: 11µM*; uPA surface inh: -16%; TCR activator: -5%

How did O=C(/C=C/Nc1ccccc1)c1ccc(Cl)cc1Cl do in these assays?
ClpP mod: -1%; uPA surface inh: 10µM*; Sfp inh: -3%; TCR activator: -3%

How did C/C(=N\NC(=O)c1c(Cl)cnn1C)c1ccc(NC(=O)c2ccc(Br)o2)cc1 do in these assays?
ClpP mod: 3%; uPA surface inh: 1%; Sfp inh: -14%; TCR activator: 8%

What do the screens show for `COc1ccc(/C=C/C(=O)c2ccc(C)c([N+](=O)[O-])c2)cc1O`?
ClpP mod: -3%; uPA surface inh: -13%; Sfp inh: 79µM*; TCR activator: 1%[46.1 µM]

What do the screens show for `Cc1nc2sc(C(c3ccco3)N3CCC(C)CC3)c(O)n2n1` (centres undefined)?
ClpP mod: -1%; uPA surface inh: -5%; Sfp inh: 16µM*; TCR activator: -5%[46.1 µM]

Results for CN1CC(=O)N(CC(=O)N2N=C(c3ccc(Cl)cc3)CC2c2ccco2)C1=O (centres undefined) ?
ClpP mod: -4%; uPA surface inh: 0%; Sfp inh: 20µM*; TCR activator: 6%

How did Cc1cc(F)ccc1NCC(=O)Nc1ccccc1Br do in these assays?
ClpP mod: -3%; uPA surface inh: -1%; Sfp inh: inconclusive; TCR activator: -3%[46.1 µM]

What do the screens show for `CCc1ccc(NC(=O)CSc2nnc(-c3ccco3)o2)cc1`?
ClpP mod: 1%; uPA surface inh: 2%; Sfp inh: 11%; TCR activator: 3%

Results for COc1ccc(/C=N/Nc2nc(=O)[nH]nc2C)cc1[N+](=O)[O-] ?
uPA surface inh: 1%; Sfp inh: inconclusive; TCR activator: -4%[46.1 µM]

Results for O=C(c1ccsc1)N1CCCC(N2CCOCC2)C1 (centres undefined) ?
ClpP mod: -1%; uPA surface inh: 9%; Sfp inh: 9%; TCR activator: 2%

Results for C/C(=N\NC(=O)COc1ccccc1)c1cccs1 ?
ClpP mod: 25µM*; uPA surface inh: -6%; Sfp inh: 3%; TCR activator: 7%[46.1 µM]

Results for CCC(C)NC(=O)c1ccc2c(=O)n3c(nc2c1)CCCCC3 (centres undefined) ?
ClpP mod: -11%

Results for Cc1cccc(C(=O)Oc2csc(=S)n2C(=O)c2cccc(C)c2)c1 ?
ClpP mod: 0%; uPA surface inh: 2%; Sfp inh: 45µM*; TCR activator: -3%[46.1 µM]

Results for O=c1c(O)cccc2cc(O)c(O)c(O)c12 ?
ClpP mod: 2%; uPA surface inh: inconclusive; Sfp inh: 6.3µM*!; TCR activator: 13%

What do the screens show for `CN(C)c1ccc(C(=C2C=CC(=[N+](C)C)C=C2)c2ccc(N(C)C)cc2)cc1`?
ClpP mod: 2%; Sfp inh: 45µM*!

What do the screens show for `C#CCCCCCCCCCCCc1ccco1`?
Sfp inh: -21%

Results for Clc1nc(-c2ccccn2)nc2scc(-c3ccccc3)c12 ?
ClpP mod: 28µM*; uPA surface inh: 10µM*; Sfp inh: -14%; TCR activator: -2%[46.1 µM]

How did CCN(CC)CCC(c1cc(OC)c(OC)c(OC)c1)c1c(OC)cc(OC)c2c1OC(=O)CC2c1ccc(N(C)C)cc1 (centres undefined) do in these assays?
Sfp inh: 4%

Results for O=c1cc(-c2ccc(O)cc2)oc2c1ccc1ccccc12 ?
ClpP mod: -10%; uPA surface inh: -6%; TCR activator: -7%

Results for CCOC(=O)c1c(NC(=O)/C=C/C(=O)O)sc(C)c1-c1ccc(Cl)cc1 ?
ClpP mod: 0%; uPA surface inh: 8.9µM*; Sfp inh: 12%; TCR activator: 6%

How did CN(C)C(=O)NC(NC(=S)Nc1ccccc1)C(Cl)(Cl)Cl (centres undefined) do in these assays?
ClpP mod: 1%; uPA surface inh: 1%; Sfp inh: 56µM*; TCR activator: 2%
